Measurements taken from ChEMBL document CHEMBL1961873, “Compounds: GSK PKIS; Assays: Nanosyn kinase panel” (2012).

Assays:
[1] = target: T1, Serine/threonine-protein kinase Nek9 (Homo sapiens) (UniProt Q8TD19); details: at 1 µM;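 note: each value is a mean percent inhibition of NEK9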
T1 sequence (whole entry): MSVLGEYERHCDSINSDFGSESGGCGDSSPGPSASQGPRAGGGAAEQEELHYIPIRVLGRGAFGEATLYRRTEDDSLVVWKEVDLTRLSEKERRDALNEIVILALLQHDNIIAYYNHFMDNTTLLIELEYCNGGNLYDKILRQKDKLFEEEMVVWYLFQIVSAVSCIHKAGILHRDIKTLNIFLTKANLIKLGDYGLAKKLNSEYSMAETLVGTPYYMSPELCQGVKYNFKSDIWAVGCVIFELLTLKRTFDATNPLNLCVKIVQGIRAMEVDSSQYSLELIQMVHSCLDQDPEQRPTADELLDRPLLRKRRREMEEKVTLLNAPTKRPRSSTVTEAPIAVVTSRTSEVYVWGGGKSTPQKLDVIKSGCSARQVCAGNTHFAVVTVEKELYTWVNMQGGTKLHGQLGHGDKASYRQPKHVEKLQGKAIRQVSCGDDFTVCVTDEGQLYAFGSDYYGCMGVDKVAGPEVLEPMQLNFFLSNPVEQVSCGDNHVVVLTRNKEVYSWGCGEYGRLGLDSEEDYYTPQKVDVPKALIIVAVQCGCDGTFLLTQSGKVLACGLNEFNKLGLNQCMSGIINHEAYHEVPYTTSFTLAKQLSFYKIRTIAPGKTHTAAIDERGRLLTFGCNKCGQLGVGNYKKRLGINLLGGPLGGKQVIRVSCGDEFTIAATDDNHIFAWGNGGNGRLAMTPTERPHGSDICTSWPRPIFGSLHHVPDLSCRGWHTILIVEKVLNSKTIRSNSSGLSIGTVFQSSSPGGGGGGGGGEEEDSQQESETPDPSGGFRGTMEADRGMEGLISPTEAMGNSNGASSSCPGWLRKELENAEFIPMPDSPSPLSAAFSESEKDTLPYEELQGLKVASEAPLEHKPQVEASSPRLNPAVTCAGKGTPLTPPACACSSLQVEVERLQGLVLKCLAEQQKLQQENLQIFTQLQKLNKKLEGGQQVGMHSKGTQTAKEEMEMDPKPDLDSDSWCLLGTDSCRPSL

[2] = target: Serine/threonine-protein kinase PLK1 (Homo sapiens) (UniProt P53350); details: at 0.1 µM
Chain of Serine/threonine-protein kinase PLK1 (Homo sapiens) (P53350 whole entry): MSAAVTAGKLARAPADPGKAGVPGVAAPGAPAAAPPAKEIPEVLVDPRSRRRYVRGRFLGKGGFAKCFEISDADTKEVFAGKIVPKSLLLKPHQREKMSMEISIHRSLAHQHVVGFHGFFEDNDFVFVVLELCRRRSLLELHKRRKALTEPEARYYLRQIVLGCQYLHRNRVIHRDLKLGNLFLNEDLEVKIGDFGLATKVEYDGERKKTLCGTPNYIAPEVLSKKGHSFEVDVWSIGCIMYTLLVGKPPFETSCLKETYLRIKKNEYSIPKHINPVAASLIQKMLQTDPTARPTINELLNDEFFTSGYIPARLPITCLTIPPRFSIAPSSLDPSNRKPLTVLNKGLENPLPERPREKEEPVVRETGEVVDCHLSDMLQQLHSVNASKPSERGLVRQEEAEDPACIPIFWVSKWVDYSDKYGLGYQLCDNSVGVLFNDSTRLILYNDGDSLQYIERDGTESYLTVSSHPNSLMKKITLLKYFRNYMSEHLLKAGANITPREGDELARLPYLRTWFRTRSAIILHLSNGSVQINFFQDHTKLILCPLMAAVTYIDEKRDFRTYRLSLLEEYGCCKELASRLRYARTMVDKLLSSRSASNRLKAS

[3] = target: Serine/threonine-protein kinase PLK1 (Homo sapiens) (UniProt P53350); details: at 1 µM
[4] = target: T2, Dual specificity protein kinase TTK (Homo sapiens) (UniProt P33981); details: at 0.1 µM
T2 sequence (whole entry): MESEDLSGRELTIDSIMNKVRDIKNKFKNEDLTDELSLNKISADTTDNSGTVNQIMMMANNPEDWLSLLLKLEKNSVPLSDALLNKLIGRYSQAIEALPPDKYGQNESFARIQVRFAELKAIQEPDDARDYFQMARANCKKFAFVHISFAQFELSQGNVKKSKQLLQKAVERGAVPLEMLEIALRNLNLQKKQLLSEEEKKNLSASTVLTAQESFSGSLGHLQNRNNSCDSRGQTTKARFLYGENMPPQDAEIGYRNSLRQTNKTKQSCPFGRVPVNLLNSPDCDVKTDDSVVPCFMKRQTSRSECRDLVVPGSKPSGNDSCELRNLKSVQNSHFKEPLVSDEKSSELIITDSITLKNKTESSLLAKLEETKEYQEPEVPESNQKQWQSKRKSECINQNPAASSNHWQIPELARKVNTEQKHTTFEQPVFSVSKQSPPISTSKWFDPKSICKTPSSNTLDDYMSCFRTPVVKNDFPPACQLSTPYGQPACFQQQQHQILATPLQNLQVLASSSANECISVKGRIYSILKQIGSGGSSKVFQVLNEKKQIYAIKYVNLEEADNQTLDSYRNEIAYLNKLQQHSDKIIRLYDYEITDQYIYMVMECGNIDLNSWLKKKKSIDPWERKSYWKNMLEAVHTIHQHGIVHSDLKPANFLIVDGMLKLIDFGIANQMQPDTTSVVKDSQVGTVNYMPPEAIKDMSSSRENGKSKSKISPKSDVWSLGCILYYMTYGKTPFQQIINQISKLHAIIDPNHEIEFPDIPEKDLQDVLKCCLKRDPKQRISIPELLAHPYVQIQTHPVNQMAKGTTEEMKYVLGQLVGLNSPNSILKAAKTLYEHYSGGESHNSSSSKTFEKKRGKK

[5] = test system: T3, Receptor-type tyrosine-protein kinase FLT3 (Homo sapiens), P36888 [D835Y]; details: at 1 µM
T3 sequence (whole entry): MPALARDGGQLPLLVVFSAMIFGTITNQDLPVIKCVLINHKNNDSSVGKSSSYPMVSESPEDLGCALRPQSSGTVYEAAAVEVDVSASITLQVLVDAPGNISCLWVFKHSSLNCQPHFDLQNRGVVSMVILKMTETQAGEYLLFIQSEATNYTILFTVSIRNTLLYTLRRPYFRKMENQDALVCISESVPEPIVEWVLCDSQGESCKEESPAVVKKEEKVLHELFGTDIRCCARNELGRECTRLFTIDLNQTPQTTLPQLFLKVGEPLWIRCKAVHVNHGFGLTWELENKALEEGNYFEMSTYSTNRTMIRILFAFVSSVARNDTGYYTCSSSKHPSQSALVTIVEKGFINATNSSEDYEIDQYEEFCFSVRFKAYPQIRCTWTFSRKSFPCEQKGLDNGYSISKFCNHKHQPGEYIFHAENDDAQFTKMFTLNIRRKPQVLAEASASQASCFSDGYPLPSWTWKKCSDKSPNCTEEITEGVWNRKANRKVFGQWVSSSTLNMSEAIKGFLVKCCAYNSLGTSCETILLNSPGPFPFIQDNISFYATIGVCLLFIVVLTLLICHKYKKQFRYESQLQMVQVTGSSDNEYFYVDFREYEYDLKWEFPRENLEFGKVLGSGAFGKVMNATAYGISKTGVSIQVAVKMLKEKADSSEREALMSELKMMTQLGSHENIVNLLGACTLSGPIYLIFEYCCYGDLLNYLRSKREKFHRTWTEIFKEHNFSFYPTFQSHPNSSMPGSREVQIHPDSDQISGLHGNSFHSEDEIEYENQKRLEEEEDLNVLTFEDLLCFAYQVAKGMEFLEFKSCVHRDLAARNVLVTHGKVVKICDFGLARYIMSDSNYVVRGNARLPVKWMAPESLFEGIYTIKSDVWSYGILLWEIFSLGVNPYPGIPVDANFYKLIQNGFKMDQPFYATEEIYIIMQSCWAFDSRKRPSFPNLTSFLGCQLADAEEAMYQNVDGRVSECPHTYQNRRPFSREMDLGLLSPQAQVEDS

[6] = target: Vascular endothelial growth factor receptor 3 (Homo sapiens) (UniProt P35916); details: at 0.1 µM
Chain of Vascular endothelial growth factor receptor 3 (Homo sapiens) (P35916 whole entry): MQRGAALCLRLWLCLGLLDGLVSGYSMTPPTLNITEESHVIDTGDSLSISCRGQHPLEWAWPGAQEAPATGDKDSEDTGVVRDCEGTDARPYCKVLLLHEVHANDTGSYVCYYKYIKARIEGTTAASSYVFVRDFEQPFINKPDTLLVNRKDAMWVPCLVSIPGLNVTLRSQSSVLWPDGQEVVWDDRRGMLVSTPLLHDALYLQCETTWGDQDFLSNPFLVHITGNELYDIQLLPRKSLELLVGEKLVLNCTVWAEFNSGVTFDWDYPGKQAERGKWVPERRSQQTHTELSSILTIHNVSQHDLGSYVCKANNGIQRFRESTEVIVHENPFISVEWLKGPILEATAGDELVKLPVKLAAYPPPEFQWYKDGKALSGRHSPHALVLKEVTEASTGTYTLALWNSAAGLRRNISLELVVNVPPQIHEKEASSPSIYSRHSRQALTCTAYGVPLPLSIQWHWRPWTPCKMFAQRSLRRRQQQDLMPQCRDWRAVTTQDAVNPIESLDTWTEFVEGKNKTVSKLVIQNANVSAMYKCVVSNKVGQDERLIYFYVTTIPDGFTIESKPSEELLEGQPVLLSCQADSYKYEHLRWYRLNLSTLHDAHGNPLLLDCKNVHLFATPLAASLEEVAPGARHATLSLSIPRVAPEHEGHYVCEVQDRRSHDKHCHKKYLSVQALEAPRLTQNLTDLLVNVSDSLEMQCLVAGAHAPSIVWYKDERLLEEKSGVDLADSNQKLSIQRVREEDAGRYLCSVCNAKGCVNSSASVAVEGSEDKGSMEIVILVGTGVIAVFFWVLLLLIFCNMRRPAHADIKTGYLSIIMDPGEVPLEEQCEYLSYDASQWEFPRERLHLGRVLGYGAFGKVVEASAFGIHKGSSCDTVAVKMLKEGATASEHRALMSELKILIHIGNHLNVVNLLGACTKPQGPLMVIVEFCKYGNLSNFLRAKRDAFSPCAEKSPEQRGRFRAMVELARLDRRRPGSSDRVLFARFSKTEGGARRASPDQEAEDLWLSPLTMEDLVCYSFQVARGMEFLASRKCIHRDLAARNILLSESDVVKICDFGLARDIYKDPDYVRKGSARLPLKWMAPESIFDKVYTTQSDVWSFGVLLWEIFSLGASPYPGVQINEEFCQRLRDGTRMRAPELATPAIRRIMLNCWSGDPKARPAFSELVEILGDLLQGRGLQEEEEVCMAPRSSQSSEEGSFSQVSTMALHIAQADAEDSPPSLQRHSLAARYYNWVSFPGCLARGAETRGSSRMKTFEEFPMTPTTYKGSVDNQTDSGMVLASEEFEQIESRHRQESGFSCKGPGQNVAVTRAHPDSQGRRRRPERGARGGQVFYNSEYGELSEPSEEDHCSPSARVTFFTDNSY

[7] = target: Vascular endothelial growth factor receptor 3 (Homo sapiens) (UniProt P35916); details: at 1 µM
[8] = target: Macrophage colony-stimulating factor 1 receptor (Homo sapiens) (UniProt P07333); details: at 0.1 µM
Chain of Macrophage colony-stimulating factor 1 receptor (Homo sapiens) (P07333 whole entry): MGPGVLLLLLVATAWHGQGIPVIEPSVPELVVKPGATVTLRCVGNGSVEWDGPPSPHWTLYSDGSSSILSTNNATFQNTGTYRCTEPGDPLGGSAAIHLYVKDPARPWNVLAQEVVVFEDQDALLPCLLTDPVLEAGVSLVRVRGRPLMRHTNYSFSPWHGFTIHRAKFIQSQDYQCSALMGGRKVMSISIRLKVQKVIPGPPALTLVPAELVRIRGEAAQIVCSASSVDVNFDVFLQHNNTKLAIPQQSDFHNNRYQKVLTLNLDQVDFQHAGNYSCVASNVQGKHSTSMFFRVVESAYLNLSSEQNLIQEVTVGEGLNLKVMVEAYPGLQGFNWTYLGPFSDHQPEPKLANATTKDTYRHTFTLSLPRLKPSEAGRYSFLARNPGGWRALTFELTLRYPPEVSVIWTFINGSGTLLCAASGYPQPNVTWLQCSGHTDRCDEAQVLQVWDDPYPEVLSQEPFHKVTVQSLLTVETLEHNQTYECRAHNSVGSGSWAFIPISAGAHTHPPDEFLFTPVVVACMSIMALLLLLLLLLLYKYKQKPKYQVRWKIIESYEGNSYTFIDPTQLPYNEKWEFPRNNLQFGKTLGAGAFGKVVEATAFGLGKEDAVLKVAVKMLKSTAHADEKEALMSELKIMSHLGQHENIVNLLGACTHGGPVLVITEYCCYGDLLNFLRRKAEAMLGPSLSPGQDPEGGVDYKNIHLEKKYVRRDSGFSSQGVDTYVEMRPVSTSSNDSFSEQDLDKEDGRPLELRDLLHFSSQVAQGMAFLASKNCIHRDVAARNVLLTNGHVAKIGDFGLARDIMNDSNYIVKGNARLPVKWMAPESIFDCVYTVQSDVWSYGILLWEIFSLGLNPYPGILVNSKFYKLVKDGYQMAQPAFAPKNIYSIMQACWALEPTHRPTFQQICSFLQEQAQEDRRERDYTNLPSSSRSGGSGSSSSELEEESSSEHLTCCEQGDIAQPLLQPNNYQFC

[9] = target: Macrophage colony-stimulating factor 1 receptor (Homo sapiens) (UniProt P07333); details: at 1 µM
[10] = target: Tyrosine-protein kinase Fyn (Homo sapiens) (UniProt P06241); details: at 0.1 µM
Chain of Tyrosine-protein kinase Fyn (Homo sapiens) (P06241 2-537 limits assumed): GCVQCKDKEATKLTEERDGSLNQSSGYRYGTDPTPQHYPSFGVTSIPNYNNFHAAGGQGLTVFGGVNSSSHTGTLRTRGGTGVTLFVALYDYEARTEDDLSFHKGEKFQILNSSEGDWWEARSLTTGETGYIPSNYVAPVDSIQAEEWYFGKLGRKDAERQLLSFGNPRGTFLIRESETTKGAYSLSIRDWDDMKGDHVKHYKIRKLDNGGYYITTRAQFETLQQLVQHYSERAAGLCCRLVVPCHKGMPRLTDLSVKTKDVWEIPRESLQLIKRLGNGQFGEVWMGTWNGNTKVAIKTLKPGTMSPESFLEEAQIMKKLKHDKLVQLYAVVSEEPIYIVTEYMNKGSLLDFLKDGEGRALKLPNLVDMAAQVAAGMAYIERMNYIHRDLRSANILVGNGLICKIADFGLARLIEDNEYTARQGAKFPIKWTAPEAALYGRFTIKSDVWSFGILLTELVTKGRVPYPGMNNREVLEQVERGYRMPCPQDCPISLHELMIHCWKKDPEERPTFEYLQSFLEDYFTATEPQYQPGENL

SMILES | inhibition [1] [%] | inhibition [2] [%] | inhibition [3] [%] | inhibition [4] [%] | inhibition [5] [%] | inhibition [6] [%] | inhibition [7] [%] | inhibition [8] [%] | inhibition [9] [%] | inhibition [10] [%]
Cc1ccc(C(=O)NC2CCCCC2)cc1-c1ccc(C(=O)NCC2CC2)cc1 | -4.93 | 3 | 2.23 | 2.82 | -1.53 | 3.84 | 5.49 | -0.58 | 5.17 | -0.84
CS(=O)(=O)CCNCc1nc(-c2ccc3ncnc(Nc4ccc(F)c(Cl)c4)c3c2)cs1 | -7.92 | 1.65 | 1.15 | 1.71 | 5.8 | 3.61 | 6.4 | 1.81 | 3.54 | -1.21
COc1ccc(-c2ccncc2)cc1C(N)=O | 2.67 | 5.64 | 6.97 | 5.37 | 3.51 | 3.2 | 2 | 2.6 | 5.33 | 2.01
CCn1c(-c2nonc2N)nc2cncc(C(=O)N3CC[C@H](N)C3)c21 | 19.1 | 4.34 | 8.01 | 16 | -5.46 | 5.85 | 7.41 | 1.27 | 3.01 | 3.5
COc1cc2ncn(-c3cc(OCc4ccccc4Cl)c(C(N)=O)s3)c2cc1OC | 55.5 | 93.8 | 96.3 | 2.78 | 9.43 | 11.9 | 54.8 | 1.91 | 23.7 | 2.79
CC(C)=Cc1cccc2c1/C(=N/Nc1ccc(S(N)(=O)=O)cc1)C(=O)N2 | 1.52 | -0.43 | 0.59 | 11.7 | 66.6 | 4.82 | 46.6 | 41.8 | 86.8 | 4.49
COc1ccc(-c2coc3ncnc(N)c23)cc1 | 6.24 | 3.82 | 3.47 | 10.9 | -3.79 | 0.69 | -0.08 | 4.17 | 2.83 | 0.65
COc1ccc(-c2nn3ncccc3c2-c2ccnc(Nc3ccc(Cl)c(C(F)(F)F)c3)n2)cc1 | 6.74 | 0.21 | 3.01 | 5.35 | -6.5 | -0.61 | 3.27 | -1.71 | 5.03 | 3.8
Cc1cccc(-c2n[nH]cc2-c2ccc3ncccc3n2)n1 | 4.16 | 0.53 | 3.07 | 2.51 | -2.35 | 4.9 | 39.4 | 2.38 | 2.47 | 0.64
CN(C)c1cc2c(Nc3ccc4nc(Cc5ccccc5)[nH]c4c3)ncnc2cn1 | 10.6 | 6.15 | 6.34 | 13.2 | -1.97 | 7.56 | 11.3 | 4.7 | 15.4 | 4.62
